Columns and labels:
Assay in all cases: SPOT peptide array binding signal intensity (averaged, normalized) (arbitrary units (background-subtracted, floor 0; scale differs between SH3 domains)); higher = stronger binding of the SH3 domain to the peptide
AgAbp1 = target: AgAbp1
In short: (§1)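 Spot intensities were captured after detection with anti-GST antibody, an HRP-linked anti-mouse secondary and luminol, and quantified with Genespotter. The probes were GST-fused SH3 domains from four yeast species, produced in E. coli BL21(DE3), purified on glutathione Sepharose and incubated at 10 μg/ml overnight at 4°C on cellulose-bound synthetic 15-mer peptides with cysteines replaced by serines. Binding signal is the normalized, background-subtracted spot intensity averaged over replicates, and its arbitrary units differ between domains.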

AgBbc1 = target: AgBbc1
In short: as §1

AgBem1-D1 = target: AgBem1-D1
In short: as §1

AgBzz1-D1 = target: AgBzz1-D1
In short: as §1

AgBzz1-D2 = target: AgBzz1-D2
In short: as §1

AgCyk3 = target: AgCyk3
In short: as §1

AgFus1 = target: AgFus1
In short: as §1

AgHof1 = target: AgHof1
In short: as §1

AgHse1 = target: AgHse1
In short: as §1

AgLsb1 = target: AgLsb1
In short: as §1

AgLsb4 = target: AgLsb4
In short: as §1

AgMyo5 = target: AgMyo5
In short: as §1

AgNbp2 = target: AgNbp2
In short: as §1

AgRvs167 = target: AgRvs167
In short: as §1

AgSho1 = target: AgSho1
In short: as §1

AgSla1-D1-D2 = target: AgSla1-D1-D2
In short: as §1

AgSla1-D3 = target: AgSla1-D3
In short: as §1

CaAbp1-D1 = target: CaAbp1-D1
In short: as §1

CaAbp1-D2 = target: CaAbp1-D2
In short: as §1

CaBbc1 = target: CaBbc1
In short: as §1

CaBem1-D1 = target: CaBem1-D1
In short: as §1

CaBzz1-D1 = target: CaBzz1-D1
In short: as §1

CaBzz1-D2 = target: CaBzz1-D2
In short: as §1

CaCyk3 = target: CaCyk3
In short: as §1

CaFus1 = target: CaFus1
In short: as §1

CaHof1 = target: CaHof1
In short: as §1

CaHse1 = target: CaHse1
In short: as §1

CaLsb1 = target: CaLsb1
In short: as §1

CaLsb4 = target: CaLsb4
In short: as §1

CaMyo5 = target: CaMyo5
In short: as §1

CaNbp2 = target: CaNbp2
In short: as §1

CaRvs167 = target: CaRvs167
In short: as §1

CaRvs167-3 = target: CaRvs167-3
In short: as §1

CaSho1 = target: CaSho1
In short: as §1

CaSla1-D1-D2 = target: CaSla1-D1-D2
In short: as §1

CaSla1-D3 = target: CaSla1-D3
In short: as §1

ScAbp1 = target: ScAbp1
In short: as §1

ScBbc1 = target: ScBbc1
In short: as §1

ScBem1-D1 = target: ScBem1-D1
In short: as §1

ScBzz1-D1 = target: ScBzz1-D1
In short: as §1

ScBzz1-D2 = target: ScBzz1-D2
In short: as §1

ScCyk3 = target: ScCyk3
In short: as §1

ScFus1 = target: ScFus1
In short: as §1

ScHof1 = target: ScHof1
In short: as §1

ScHse1 = target: ScHse1
In short: as §1

ScLsb1 = target: ScLsb1
In short: as §1

ScLsb2 = target: ScLsb2
In short: as §1

ScLsb3 = target: ScLsb3
In short: as §1

ScLsb4 = target: ScLsb4
In short: as §1

ScMyo3 = target: ScMyo3
In short: as §1

ScMyo5 = target: ScMyo5
In short: as §1

ScNbp2 = target: ScNbp2
In short: as §1

ScPex13 = target: ScPex13
In short: as §1

ScRvs167 = target: ScRvs167
In short: as §1

ScSho1 = target: ScSho1
In short: as §1

ScSla1-D1-D2 = target: ScSla1-D1-D2
In short: as §1

ScSla1-D3 = target: ScSla1-D3
In short: as §1

SpAbp1-D1 = target: SpAbp1-D1
In short: as §1

SpBbc1 = target: SpBbc1
In short: as §1

SpBzz1-D1 = target: SpBzz1-D1
In short: as §1

SpBzz1-D2 = target: SpBzz1-D2
In short: as §1

SpCyk3 = target: SpCyk3
In short: as §1

SpHof1 = target: SpHof1
In short: as §1

SpHof1-2 = target: SpHof1-2
In short: as §1

SpHof1-3 = target: SpHof1-3
In short: as §1

SpHse1 = target: SpHse1
In short: as §1

SpLsb1 = target: SpLsb1
In short: as §1

SpLsb4 = target: SpLsb4
In short: as §1

SpMyo1 = target: SpMyo1
In short: as §1

SpNbp2 = target: SpNbp2
In short: as §1

SpPex13 = target: SpPex13
In short: as §1

SpRvs167 = target: SpRvs167
In short: as §1

SpSla1-D1-D2 = target: SpSla1-D1-D2
In short: as §1

SpSla1-D3 = target: SpSla1-D3
In short: as §1

## QTMRQAPKRPDADVA
AgAbp1
  SPOT peptide array binding signal intensity: 17
AgBbc1
  SPOT peptide array binding signal intensity: 170
AgBem1-D1
  SPOT peptide array binding signal intensity: 369
AgBzz1-D1
  SPOT peptide array binding signal intensity: 11
AgBzz1-D2
  SPOT peptide array binding signal intensity: 10
AgCyk3
  SPOT peptide array binding signal intensity: ≤ 0
AgFus1
  SPOT peptide array binding signal intensity: 728
AgHof1
  SPOT peptide array binding signal intensity: 9
AgHse1
  SPOT peptide array binding signal intensity: 132
AgLsb1
  SPOT peptide array binding signal intensity: 48.8
AgLsb4
  SPOT peptide array binding signal intensity: 36
AgMyo5
  SPOT peptide array binding signal intensity: 18.8
AgNbp2
  SPOT peptide array binding signal intensity: 2740
AgRvs167
  SPOT peptide array binding signal intensity: 20.3
AgSho1
  SPOT peptide array binding signal intensity: 684
AgSla1-D1-D2
  SPOT peptide array binding signal intensity: 9
AgSla1-D3
  SPOT peptide array binding signal intensity: 14.8
CaAbp1-D1
  SPOT peptide array binding signal intensity: 144
CaAbp1-D2
  SPOT peptide array binding signal intensity: 292
CaBbc1
  SPOT peptide array binding signal intensity: 942
CaBem1-D1
  SPOT peptide array binding signal intensity: 565
CaBzz1-D1
  SPOT peptide array binding signal intensity: 458
CaBzz1-D2
  SPOT peptide array binding signal intensity: 286
CaCyk3
  SPOT peptide array binding signal intensity: 35
CaFus1
  SPOT peptide array binding signal intensity: 1110
CaHof1
  SPOT peptide array binding signal intensity: 1
CaHse1
  SPOT peptide array binding signal intensity: 146
CaLsb1
  SPOT peptide array binding signal intensity: 18.2
CaLsb4
  SPOT peptide array binding signal intensity: 910
CaMyo5
  SPOT peptide array binding signal intensity: 56.2
CaNbp2
  SPOT peptide array binding signal intensity: 1450
CaRvs167
  SPOT peptide array binding signal intensity: 163
CaRvs167-3
  SPOT peptide array binding signal intensity: 0.75
CaSho1
  SPOT peptide array binding signal intensity: 1860
CaSla1-D1-D2
  SPOT peptide array binding signal intensity: 553
CaSla1-D3
  SPOT peptide array binding signal intensity: 650
ScAbp1
  SPOT peptide array binding signal intensity: 7
ScBbc1
  SPOT peptide array binding signal intensity: 68.5
ScBem1-D1
  SPOT peptide array binding signal intensity: 1
ScBzz1-D1
  SPOT peptide array binding signal intensity: 6
ScBzz1-D2
  SPOT peptide array binding signal intensity: 27
ScCyk3
  SPOT peptide array binding signal intensity: 4
ScFus1
  SPOT peptide array binding signal intensity: 1110
ScHof1
  SPOT peptide array binding signal intensity: 0.5
ScHse1
  SPOT peptide array binding signal intensity: 84.5
ScLsb1
  SPOT peptide array binding signal intensity: 78
ScLsb2
  SPOT peptide array binding signal intensity: 29.5
ScLsb3
  SPOT peptide array binding signal intensity: 961
ScLsb4
  SPOT peptide array binding signal intensity: 524
ScMyo3
  SPOT peptide array binding signal intensity: 227
ScMyo5
  SPOT peptide array binding signal intensity: 47.5
ScNbp2
  SPOT peptide array binding signal intensity: 3190
ScPex13
  SPOT peptide array binding signal intensity: 766
ScRvs167
  SPOT peptide array binding signal intensity: 136
ScSho1
  SPOT peptide array binding signal intensity: 930
ScSla1-D1-D2
  SPOT peptide array binding signal intensity: 690
ScSla1-D3
  SPOT peptide array binding signal intensity: 700
SpAbp1-D1
  SPOT peptide array binding signal intensity: 66
SpBbc1
  SPOT peptide array binding signal intensity: 42.5
SpBzz1-D1
  SPOT peptide array binding signal intensity: 188

## RPVPPPPPMRTTTEG
AgAbp1
  SPOT peptide array binding signal intensity: 18
AgBbc1
  SPOT peptide array binding signal intensity: 814
AgBem1-D1
  SPOT peptide array binding signal intensity: 201
AgBzz1-D1
  SPOT peptide array binding signal intensity: 156
AgBzz1-D2
  SPOT peptide array binding signal intensity: 14.5
AgCyk3
  SPOT peptide array binding signal intensity: 14
AgFus1
  SPOT peptide array binding signal intensity: 63
AgHof1
  SPOT peptide array binding signal intensity: 61.8
AgHse1
  SPOT peptide array binding signal intensity: 144
AgLsb1
  SPOT peptide array binding signal intensity: 303
AgLsb4
  SPOT peptide array binding signal intensity: 1760
AgMyo5
  SPOT peptide array binding signal intensity: 41.2
AgNbp2
  SPOT peptide array binding signal intensity: 3100
AgRvs167
  SPOT peptide array binding signal intensity: 1050
AgSho1
  SPOT peptide array binding signal intensity: 136
AgSla1-D1-D2
  SPOT peptide array binding signal intensity: 1
AgSla1-D3
  SPOT peptide array binding signal intensity: 108
CaAbp1-D1
  SPOT peptide array binding signal intensity: 364
CaAbp1-D2
  SPOT peptide array binding signal intensity: 60.5
CaBbc1
  SPOT peptide array binding signal intensity: 553
CaBem1-D1
  SPOT peptide array binding signal intensity: 166
CaBzz1-D1
  SPOT peptide array binding signal intensity: 3990
CaBzz1-D2
  SPOT peptide array binding signal intensity: 1260
CaCyk3
  SPOT peptide array binding signal intensity: 387
CaFus1
  SPOT peptide array binding signal intensity: 548
CaHof1
  SPOT peptide array binding signal intensity: 40
CaHse1
  SPOT peptide array binding signal intensity: 405
CaLsb1
  SPOT peptide array binding signal intensity: 1
CaLsb4
  SPOT peptide array binding signal intensity: 2480
CaMyo5
  SPOT peptide array binding signal intensity: 54
CaNbp2
  SPOT peptide array binding signal intensity: 1490
CaRvs167
  SPOT peptide array binding signal intensity: 1460
CaRvs167-3
  SPOT peptide array binding signal intensity: 0.75
CaSho1
  SPOT peptide array binding signal intensity: 650
CaSla1-D1-D2
  SPOT peptide array binding signal intensity: 1590
CaSla1-D3
  SPOT peptide array binding signal intensity: 928
ScAbp1
  SPOT peptide array binding signal intensity: 21
ScBbc1
  SPOT peptide array binding signal intensity: 64.8
ScBem1-D1
  SPOT peptide array binding signal intensity: ≤ 0
ScBzz1-D1
  SPOT peptide array binding signal intensity: 177
ScBzz1-D2
  SPOT peptide array binding signal intensity: 14.5
ScCyk3
  SPOT peptide array binding signal intensity: 8.5
ScFus1
  SPOT peptide array binding signal intensity: 180
ScHof1
  SPOT peptide array binding signal intensity: 46.2
ScHse1
  SPOT peptide array binding signal intensity: 63
ScLsb1
  SPOT peptide array binding signal intensity: 180
ScLsb2
  SPOT peptide array binding signal intensity: 434
ScLsb3
  SPOT peptide array binding signal intensity: 4080
ScLsb4
  SPOT peptide array binding signal intensity: 3130
ScMyo3
  SPOT peptide array binding signal intensity: 569
ScMyo5
  SPOT peptide array binding signal intensity: 239
ScNbp2
  SPOT peptide array binding signal intensity: 4580
ScPex13
  SPOT peptide array binding signal intensity: 1500
ScRvs167
  SPOT peptide array binding signal intensity: 3300
ScSho1
  SPOT peptide array binding signal intensity: 616
ScSla1-D1-D2
  SPOT peptide array binding signal intensity: 1870
ScSla1-D3
  SPOT peptide array binding signal intensity: 222
SpAbp1-D1
  SPOT peptide array binding signal intensity: 95.5
SpBbc1
  SPOT peptide array binding signal intensity: 40.5
SpBzz1-D1
  SPOT peptide array binding signal intensity: 1370
SpBzz1-D2
  SPOT peptide array binding signal intensity: 88
SpCyk3
  SPOT peptide array binding signal intensity: 112
SpHof1
  SPOT peptide array binding signal intensity: 111
SpHof1-2
  SPOT peptide array binding signal intensity: 110
SpHof1-3
  SPOT peptide array binding signal intensity: 966
SpHse1
  SPOT peptide array binding signal intensity: 147
SpLsb1
  SPOT peptide array binding signal intensity: 161
SpLsb4
  SPOT peptide array binding signal intensity: 4570
SpMyo1
  SPOT peptide array binding signal intensity: 333
SpNbp2
  SPOT peptide array binding signal intensity: 191
SpPex13
  SPOT peptide array binding signal intensity: 150
SpRvs167
  SPOT peptide array binding signal intensity: 2150
SpSla1-D1-D2
  SPOT peptide array binding signal intensity: 86
SpSla1-D3
  SPOT peptide array binding signal intensity: 33.5
